Screening data deposited in PubChem BioAssay by National Center for Advancing Translational Sciences (NCATS).
Pf Dd2 growth: inhibitors of Plasmodium falciparum Dd2 growth; AID 1347417; Potency, µM (highest dose often 28.9 µM), without a hit: top-dose activity, negative = inhibition, hits mostly inhibitors; 120,000 compounds, 4.3% hits; P. falciparum Dd2 growth, SYBR Green, 72 h; active = well fitted inhibition curve with a large enough effect;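 also: plate controls were DMSO vehicle for no effect and reference drug for full effect; nearly all actives have a fitted effect of over 65% in size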
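Infected erythrocytes (Dd2, 0.3% parasitemia, 2.5% hematocrit final) are added to compound in RPMI-1640/Albumax II medium, grown 72 h at 37C in low oxygen, then lysed with saponin/Triton-X containing SYBR Green and read by fluorescence.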
* hit, by the source's call; [ ] = another dose, or the depositor's remark. Many of the other results were omitted from the sample, so hits are more common in it than they were. Potency is read from the fitted curve at half-maximal effect.

What do the screens show for `COc1ccc(OC2CN(Cc3ccsc3)C2)cc1`?
Pf Dd2 growth: -1%[44.1 µM]

How did O=C1NC(=NC2CCCC2)C2(CCCN([S+](=O)([O-])c3cccc(C(F)(F)F)c3)C2)N1c1cccnc1 (stereo not drawn) do in these assays?
Pf Dd2 growth: -29%

What do the screens show for `CCCS(=O)(=O)N1CCC2(CC1)CN(c1ccccc1)C2=O`?
Pf Dd2 growth: -10%

How did O=C(Nc1ccc(F)c(Cl)c1)N1CCC2(CC1)Oc1ccccc1C(=O)N2Cc1ccccc1F do in these assays?
Pf Dd2 growth: 3%

What do the screens show for `Cc1cc(C)c(CNC(=O)c2nc(-c3ccccc3C)cc3c2ccn3C(C)C)c(=O)[nH]1`?
Pf Dd2 growth: -22%[44.1 µM]

What do the screens show for `COc1ccc(CN2C(=O)c3oc4ccccc4c(=O)c3C2c2ccc(O)c(OC)c2)cc1` (stereo not drawn)?
Pf Dd2 growth: -16%

What do the screens show for `CSc1ccc2cc(CN3CC[C@@H](O)C3)c(-c3ccc(Cl)cc3)nc2c1`?
Pf Dd2 growth: 11µM*

What do the screens show for `CCOC(=O)C1CCCN(C(=O)C2CC(c3ccc(CC)cc3)CN(C(=O)c3ccoc3)C2)C1` (stereo not drawn)?
Pf Dd2 growth: 1.1µM*

What do the screens show for `COc1ccc(CCNC(=O)Cc2ccc(N(Cc3ccccc3)C(=O)c3ccco3)cc2)cc1`?
Pf Dd2 growth: -7%

What do the screens show for `Cc1ccc(C(=O)N2CCCN(S(C)(=O)=O)C(c3ccccc3)CC(=O)NCC2)cn1` (stereo not drawn)?
Pf Dd2 growth: -9%

Results for C1CC(Cc2nc(C3CC3)n[nH]2)CN1 (stereo not drawn) ?
Pf Dd2 growth: 18%

How did Cc1cccc(CN2CCNc3cc(Nc4cccnc4)ncc3C2)c1 do in these assays?
Pf Dd2 growth: 5.6µM*

How did Cc1cc(-c2nc3ncccc3o2)ccc1NC(=O)COc1ccccc1C do in these assays?
Pf Dd2 growth: 2%

What do the screens show for `NC(=O)c1ccc(Nc2cnc3ccc(-c4ccccc4)nn23)cc1`?
Pf Dd2 growth: -11%[44.1 µM]

What do the screens show for `CCOc1ccc(NC(=O)c2cnc(Nc3ccccc3OC)c3ccccc23)cc1`?
Pf Dd2 growth: inactive

How did O=C1[C@@H]2C[C@@H](O)CN2C2(CN(C3CCOCC3)C2)C(=O)N1Cc1ccccc1 do in these assays?
Pf Dd2 growth: -3%[44.1 µM]

Results for CCCc1cc(C(=O)N[C@H](c2ccccn2)C2CC(O)C2)cs1 (stereo partly drawn) ?
Pf Dd2 growth: -1%

How did COc1ccc(C2(CC(=O)N3CCC(Oc4ccc(F)cc4)CC3)CC(=O)N(C3CC3)C2=O)cc1 (stereo not drawn) do in these assays?
Pf Dd2 growth: 1%

How did COc1ccc(Cn2c(C(=O)O)c(CNCCc3ccco3)c3ccc(C)cc32)cc1 do in these assays?
Pf Dd2 growth: -11%

How did Cc1cccc(C(=O)N2C[C@@H]3CCCN4CCC[C@@H]([C@H]34)[C@H]2CCCC(=O)NCC2CC2)c1 do in these assays?
Pf Dd2 growth: -25%

How did CC1=C(C(=O)OCc2ccc(C)cc2)C(c2ccccc2C(F)(F)F)CC(=O)N1 (stereo not drawn) do in these assays?
Pf Dd2 growth: 5.6µM*

What do the screens show for `COc1ccc(-c2cc(-c3ccncc3)c3cncn3c2)cc1`?
Pf Dd2 growth: 11µM*

How did Cc1ccc2nc(N3CCC(C(=O)N4CCN(c5cccc(C)c5C)CC4)CC3)[nH]c2c1 do in these assays?
Pf Dd2 growth: -7%

Results for CC(C)CN1C(=O)c2cccn2CC1C(=O)NCCN1CCCC1 (stereo not drawn) ?
Pf Dd2 growth: 24%

How did COc1ccc(C(=O)N2Cc3ccccc3CC23CCCN(C(=O)CN)C3)cc1 (stereo not drawn) do in these assays?
Pf Dd2 growth: -18%

Results for COc1cccc(CN2Cc3cc(NC(=O)Cc4ccccc4)ccc3OCC2=O)c1 ?
Pf Dd2 growth: -13%

Results for Cc1ccc(NC(=O)c2cc3c(s2)CN(C2CC2)C3)cc1 ?
Pf Dd2 growth: 10µM*

How did O[C@@H]1C[C@@H](c2nnc3n2CCN(Cc2ccccn2)C3)N(Cc2ccccc2)C1 do in these assays?
Pf Dd2 growth: 6%

How did COCc1cn([C@H]2CO[C@H]3[C@@H]2OC[C@@H]3NCc2cccc(C#N)c2)nn1 do in these assays?
Pf Dd2 growth: -1%[44.1 µM]

How did COc1cccc(CN2CCN3C(=O)N(C4CCOCC4)C[C@H]3C2)c1 do in these assays?
Pf Dd2 growth: 32%[44.1 µM]

Results for O=C(Nc1ccccc1)N1CCC2(CC1)CC(N(C(=O)c1ccccc1)C1CC1)CCO2 (stereo not drawn) ?
Pf Dd2 growth: -8%

Results for Fc1ccc(-c2ccc3ncc(Nc4ccc5c(c4)OCO5)n3n2)cc1 ?
Pf Dd2 growth: inactive

How did O=C(c1ccn[nH]1)N1CCc2n[nH]c(=O)n2CC1 do in these assays?
Pf Dd2 growth: 30%

What do the screens show for `COC[C@@H]1CN(Cc2cn(C)nc2C)C[C@H]1C(=O)NC1CC1`?
Pf Dd2 growth: 28%

How did CCN(CCNC(=O)c1cc2c(s1)CN(C1CC1)C2)c1cccc(C)c1 do in these assays?
Pf Dd2 growth: -27%

Results for Cc1ccc(Nc2c(-c3ccc(N4CCOCC4)cc3)nc3ccc(Cl)cn23)cc1 ?
Pf Dd2 growth: 47%

What do the screens show for `COc1ccc(C(=O)N2CCCN(S(=O)(=O)c3ccccc3)CCC(=O)NCC2)cc1`?
Pf Dd2 growth: inactive

Results for O=C1N(Cc2ccccc2)c2ccccc2C12CCN([S+](=O)([O-])c1ccccc1)C2 (stereo not drawn) ?
Pf Dd2 growth: inactive

What do the screens show for `COc1ccccc1NC(=O)CSc1nnc(-c2cccc(Cl)c2)o1`?
Pf Dd2 growth: 10%

How did COc1ccc(Cn2c(=O)c(-c3noc(C)n3)c3n(c2=O)CCCC3)cc1F do in these assays?
Pf Dd2 growth: -15%

Results for CCOC(=O)c1cnc2ccc(OC)cc2c1NCCc1ccc(OC)c(OC)c1 ?
Pf Dd2 growth: 1µM*

Results for Cc1ccc(Nc2c3c(nc4nncn24)CCC3)cc1 ?
Pf Dd2 growth: inactive

What do the screens show for `Cc1ccoc1C(=O)N1C[C@@H](COc2ccccc2)[C@H](C(N)=O)C1`?
Pf Dd2 growth: -22%

What do the screens show for `CN(Cc1ccccc1)Cc1cn(C[C@H]2C[C@@H]3CCN2C[C@@H]3C(=O)N2CCOCC2)nn1`?
Pf Dd2 growth: 5%

What do the screens show for `COc1ccc(NC(=O)c2c(C)oc3ccc(O)c(CN4CCCCCC4)c23)cc1`?
Pf Dd2 growth: 2.8µM*

How did COc1cc2c(cc1OC)C(CNC(=O)Nc1ccc(C)cc1)N(C(=O)NC(C)C)CC2 (stereo not drawn) do in these assays?
Pf Dd2 growth: -10%

Results for O=C(NC1CCCCCC1)c1cc2n(n1)CC(c1ccc(Cl)cc1)OC2 (stereo not drawn) ?
Pf Dd2 growth: -5%

How did CCOc1ccc(C(=O)Nc2cccc(-c3nnc4n3CCCC4)c2)cc1 do in these assays?
Pf Dd2 growth: 1.6µM*

How did Cc1ccc2sc(N(CCCN(C)C)C(=O)c3ccco3)nc2c1C do in these assays?
Pf Dd2 growth: 8.9µM*

What do the screens show for `O=C(c1ccccc1)N1CCc2c(n(Cc3ccccc3)n(-c3ccccc3)c2=O)C1`?
Pf Dd2 growth: -1%[44.1 µM]

What do the screens show for `COc1ccc2c(c1)CCc1c(C(=O)Nc3cnn(Cc4ccc(Cl)cc4Cl)c3)noc1-2`?
Pf Dd2 growth: 7.9µM*

Results for Cc1cccc(Cn2c(CN3CCC(C(=O)NC(C)C)CC3)cc3ccccc32)c1 ?
Pf Dd2 growth: -18%

What do the screens show for `O=C1CCCCN1CC(=O)N1CCCC(CCc2ccc(F)cc2F)C1` (stereo not drawn)?
Pf Dd2 growth: -3%
